Among all 370,000 compounds or so, about 6,800 (1.8%) were called active. This is one part of a sample in which actives are shown more often than they occur. Unmarked numbers belong to inactive results.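 Rule for the calls: active = activation above a cutoff set at the mean of all screened compounds plus 3 SD (cut at about 10% in these data); inactive = the rest.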
These molecules were tested on Nuclear hormone receptor DAF-12 (Heterodera glycines), GAL4 fusion (assay: hgDAF-12 GAL4 fusion reporter activation – cell-based, luminescence, HEK293, UAS-luciferase, primary screen (AID 687014;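 note: 0% = DMSO wells and 100% = sodium butyrate wells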)). Settings: HEK293 GAL4-hgDAF12 UAS-luciferase reporter, agonist luminescence; at 6.8 µM; hits give high values; normalized to butyrate control.

| SMILES | activation |
| --- | --- |
| COc1cccc(-c2nc(CS(=O)(=O)CC(=O)NCCc3ccc(OC)c(OC)c3)c(C)o2)c1 | 0.2% |
| CC(=O)Oc1ccc(C)cc1N1C(=O)c2ccc(C(=O)O)cc2C1=O | -2.04% |
| COc1ccc(NC(=O)Nc2ccc3nsnc3c2)cc1 | 15.7% (active) |
| CC(C)(C)c1csc(NC2=NS(=O)(=O)c3ccccc32)n1 | 19.4% (active) |
| O=C(c1cccs1)N1CCCC(c2nc(-c3ccc(F)cc3)no2)C1 (stereo unspecified) | 3.47% |
| CC1CCN(C(=O)CCNC(=O)c2ccccc2)CC1 | 2.11% |
| CS(=O)(=O)N(CC(=O)NC1CCCC1)Cc1ccc(F)cc1 | -0.56% |
| Cc1ccc(-n2cc3ccc([N+](=O)[O-])cc3n2)cc1 | 17.1% (active) |
| COc1ccc(OC)c(CNC(=O)c2cc(=O)[nH]c3ccc(S(=O)(=O)N4CCCC4)cc23)c1 | 5.76% |
| Nn1c(SCC(=O)Nc2cccc3ccccc23)nnc1-c1cc(-c2ccc(F)cc2)n[nH]1 | -2.56% |
| CC(C)(C)n1nc(C2CC2)c(Br)c1NC(=O)c1ccccc1F | -1.55% |
| COc1ccc(CNC(=O)COc2ccccc2C(=O)c2cnn(-c3ccccc3)c2)cc1OC | 13.4% (active) |
| COc1ccc(Cc2nc3ccc(C(=O)NCC4CCOCC4)cc3o2)cc1OC | 2.3% |
| Cc1ccc(C(=O)NCC(=O)OCC(=O)Nc2cccc(S(=O)(=O)N3CCCC3)c2)cc1C | 0.26% |
| O=C(CN(C(=O)c1csnn1)c1cccc(Cl)c1)NC1CCCC1 | -1.27% |
| COc1ccc(NC(=O)c2c(C)oc3c2CCCC3)cc1 | 3.38% |
| C[C@]12CCC(=O)C=C1C=CC1C2CC[C@@]2(C)C1CC[C@@]21CCC(=O)O1 (stereo partly specified) | -2.47% |
| CC(=O)OC[C@@H]1CN(Cc2ccccc2)C[C@H](n2cnc3c(NCc4ccco4)ncnc32)O1 | 1.43% |
| COc1ccc2cc(C(=O)C3CCCN(C(=O)c4sc(C)nc4C)C3)ccc2c1 (stereo unspecified) | -1.02% |
| Cc1sc2nc(SCC(=O)c3ccc(O)c(O)c3)n(Cc3ccco3)c(=O)c2c1C | -0.58% |
| COc1cc(/C=N/Nc2nc3ccccc3s2)ccc1O | 15% (active) |
| CN(C(=O)CSc1nc(C2CC2)nc2ccccc12)c1nc(-c2ccccc2)cs1 | 0.14% |
| Cc1ccc(C)c(NC(=O)CCS(=O)(=O)c2ccccc2)c1 | -2.63% |

| SMILES | activation |
| --- | --- |
| COC(=O)[C@]1(C#N)CC(=O)N(CC2CCCCC2)[C@@H]1c1ccccc1 | 1.35% |
| CC(NS(=O)(=O)c1ccc(Cl)cc1)C(=O)Nc1ccc2c(c1)OCCO2 (stereo unspecified) | 1.96% |
| COc1ccc(C(=O)NCC[N+](C)(C)C)cc1 | -0.85% |
| O=C(Nc1ccccn1)C1CCN(S(=O)(=O)c2ccc3c(c2)OCCO3)CC1 | 5.62% |
| Cc1sc2ncnc(N3CCC(C(=O)NNC(=O)c4ccc(F)cc4)CC3)c2c1C | -1.73% |
| C#CCNC(=O)C[C@H]1C[C@@]2(C(=O)OC)C(=C[C@H](C(C)C)O[C@@H]2C2CC2)N(Cc2ccco2)C1=O | 0.97% |
| COc1ccc2nc(-c3ccccn3)ccc2c1 | 14.8% (active) |
| CCOC(=O)N1CCN(Cc2oc(CO)cc(=O)c2O)CC1 | 1.66% |
| CCCCn1nnnc1C(c1cc2ccccc2o1)N(C)Cc1ccc(Cl)c(Cl)c1 (stereo unspecified) | 4.88% |
| Oc1ccc(-n2nnnc2SCc2c(F)cccc2Cl)cc1 | 0.63% |
| O=S(=O)(c1ccc(Br)cc1)c1nc(-c2ccccc2)oc1N1CCOCC1 | -0.08% |
| O=C(NCCCn1ccnc1)c1cc(Br)c(Br)s1 | 1.27% |
| COC(=O)[C@]12C[C@H](CC(=O)NCCC(C)C)C(=O)N(CCc3ccc(OC)c(OC)c3)C1=C[C@H](C(C)(C)C)O[C@@H]2C | 0.69% |
| Cc1cc(C)c(C#N)c(SCC(=O)NN2CC(=O)N(c3ccccc3F)CC2=O)n1 | -2.6% |
| N#Cc1ccccc1NC(=O)c1cccc(COc2ccc(Cl)cc2Cl)c1 | 12.7% (active) |
| CC(NC(=O)c1cccc2ccccc12)c1ccc2c(c1)CCCC2 (stereo unspecified) | 1.33% |
| O=C(Nc1c(Cl)c(C2CC2)nn1-c1ccccc1)C(Cl)(Cl)Cl | -2.93% |
| CCOC(=O)C1CCN(C(=O)c2ccccc2N(C)S(=O)(=O)c2ccccc2)CC1 | 0.69% |
| O=C(CN1C(=O)c2ccccc2S1(=O)=O)N1CCc2ccccc21 | -10.8% |
| O=C1[C@@H](c2ccccc2)[C@@H](c2ccccc2)N1c1ccccc1 | -0.47% |
| N#Cc1ccc(OC[C@@H](O)CN2CCC(C(O)(c3ccccc3)c3ccccc3)CC2)c(F)c1 | -0.04% |
| COc1ccc(C(C)(O)c2nc(-c3cc(F)cc(F)c3)cs2)cc1 (stereo unspecified) | -1.7% |
| O=C(CSc1nc2ccccc2nc1N1CCCCC1)N1CCN(S(=O)(=O)c2cccc([N+](=O)[O-])c2)CC1 | 0.48% |

| SMILES | activation |
| --- | --- |
| FC(F)(F)c1cccc(Cn2ccc3ccc(-c4ccc5ccn(Cc6ccccc6)c5c4)cc32)c1 | -0.72% |
| CC1CCCN(c2cccc3c2S(=O)(=O)N(Cc2ccc(F)cc2)[C@@H](C)[C@H](c2ccccc2)O3)C1 (stereo partly specified) | 2.2% |
| CCCCCCN1CCS(=O)(=O)N(Cc2ccc(C(F)(F)F)cc2)C(C(=O)OC)C1 (stereo unspecified) | 1.39% |
| Cc1ccc(-c2csc(NCCc3nc4cc(Cl)c(Cl)cc4n3CCOCCO)n2)cc1 | 0.43% |
| CN(C)C(=O)N1CCN(C(=O)[C@@H](Cc2ccccc2)NC(=O)[C@H]2O[C@@H](n3ccc(N)nc3=O)[C@H](O)[C@@H]2O)CC1 | 1.19% |
| Cc1ccc(NC(=O)c2oc(=O)c3ccccc3c2-c2ccccc2)c(C)c1 | 2.59% |
| COc1ccc(CNS(=O)(=O)c2cc(Br)ccc2Br)cc1 | 1.03% |
| CN(CC(=O)Nc1ccc(Cl)cc1)C(=O)CNC(=O)c1ccc2ccccc2c1 | 12.3% (active) |
| Cc1ccc(-c2nc3ccccc3[nH]c2=O)cc1 | 10.9% (active) |
| CCOC(=O)[C@]12CCCC=C1N(Cc1ccc(OC)cc1)C(=O)[C@@H]2CC(=O)NCc1cccs1 | -4.41% |
| CCOC(=O)c1cc(S(=O)(=O)NCCc2ccc(OC)c(OC)c2)cn1C | 0.63% |
| CCc1cc(C(=O)Nc2nnc(C3CC3)s2)sc1C | 1.89% |
| O=C(NCC1CC1)c1onc(CSc2ccccc2)c1C(=O)NCC1CC1 | 1.09% |
| CSc1ccc(Oc2cccc3c2S(=O)(=O)N([C@H](C)c2ccccc2)C[C@@H](COCc2ccccc2)O3)cc1C | 1.48% |
| O=C(Nc1nnc(C2CC2)s1)c1ccccn1 | 12.5% (active) |
| Fc1ccc2nc(COCc3nc4ccc(F)cc4[nH]3)[nH]c2c1 | 0.86% |
| O=C(CN1CCC(NC(=O)NCc2ccccc2)CC1)Nc1ccc2c(c1)OCCO2 | 1.23% |
| O=C(CSc1nnc(-c2ccccn2)n1-c1ccccc1)Nc1ccc2cn[nH]c2c1 | 6.78% |
| NN=C(NN=Cc1ccccc1)c1ccccc1 | 10.3% |
| CCC(NC(=O)C1C2C=CC3(CN(Cc4ccccc4)C(=O)C13)O2)c1ccccc1 (stereo unspecified) | -3.86% |
| NC(=O)c1ccccc1N=Cc1ccc2ccccc2c1 | 14.3% (active) |
| CS(=O)(=O)Nc1ccc(C(=O)N2CCCC2)cc1 | -0.04% |
| COC(=O)c1cc2c(c3c4ccccc4n(S(=O)(=O)c4cccc(C)c4)c13)C(=O)N(Cc1ccccc1)C2 | 0.97% |

| SMILES | activation |
| --- | --- |
| Cc1ccc(CCNC(=O)c2ccc3nc4ccccc4c(=O)n3c2)cc1 | 3.9% |
| CC1CCN(C(=O)c2ccc3c(=O)n4c(nc3c2)CCCCC4)CC1 | 1.69% |
| CN(CCc1ccccc1)c1ccc([N+](=O)[O-])cn1 | 2.43% |
| CCN(CC)S(=O)(=O)c1cc(C(=O)Nc2ccccn2)ccc1C | 12.3% (active) |
| COc1ccc2nc(SCc3ccccc3)nc(C)c2c1 | 16.3% (active) |
| C[C@H](O)[C@@H]1CN2CCc3ccc(-c4ccc5c(c4)OCO5)cc3[C@@H]2C[C@@H]1N(C)C(=O)C1CCCCC1 | 5.63% |
| COc1ccc(S(=O)(=O)Nc2ccc3c(c2)C(=O)N([C@H](C)CO)C[C@H](C)[C@@H](CN(C)C)OCCCC[C@H](C)O3)cc1 | -1.86% |
| CC(=O)c1ccccc1NC(=O)COC(=O)C1COc2ccccc2O1 (stereo unspecified) | 24.1% (active) |
| S=c1[nH]nc(Nc2ccccc2)s1 | -0.56% |
| COCCCNC(=O)C[C@H]1C[C@@]2(C(=O)OC)C(=C[C@H](C(C)(C)C)O[C@@H]2C)N(Cc2ccc3c(c2)OCO3)C1=O | 1.15% |
| COC(=O)Cc1nnn2c1[C@H](C)[C@@H](OC)c1cc(Br)ccc1-2 | 3.49% |
| CC(=O)c1cc(C#N)c(N2CC(C)OC(C)C2)nc1C (stereo unspecified) | 0.39% |
| COc1ccc(C(=O)NC2CC(C)(C)Cc3c2cnn3-c2ccccc2)c(OC)c1 (stereo unspecified) | -4.18% |
| COc1ccc(S[C@]2(C(=O)N(C)C)CC(=O)N(c3ccc(OC)cc3)[C@@H]2c2ccc(OC)cc2)cc1 | -1% |
| Cc1ccc(NNC(=O)C2CCC2)cc1C | 1.26% |
| COc1ccc(-c2csc(Nc3ccccn3)n2)cc1 | 16.9% (active) |
| O=C(O)c1ccc2c(c1)C(=O)N(c1ccc(/C=C/C(=O)c3ccccc3)cc1)C2=O | 14.1% (active) |
| Clc1cccc2c1C1CC2CCN1Cc1ccccc1 (stereo unspecified) | 0.38% |
| O=C(COC(=O)c1ccco1)NCc1ccc(Cl)cc1 | 10.8% (active) |
| O=C(Nc1ccccc1)Nc1nc2ccccc2s1 | 26.4% (active) |
| COC(=O)[C@]12C[C@H](CC(=O)NCc3ccc(C)o3)C(=O)N(CCC3=CCCCC3)C1=C[C@H](C(C)(C)C)O[C@@H]2C | 1.5% |
| COc1ccc(CN2C(=O)N3Cc4cc(OC)ccc4C3CS2(=O)=O)cc1 (stereo unspecified) | -2.75% |
